Source: PubChem BioAssay AID743279 (National Center for Advancing Translational Sciences (NCATS), 2014)
In all, about 360,000 compounds went through this assay and about 17,000 (4.7%) were called active. Roughly 5% stayed inconclusive and do not appear here. The entries come from a sample that favours actives as a whole. Values without a mark were called inactive. Cut-off read from the data, not from the text of the source: active = activity change below about -50%; inconclusive = mostly about -30% to -49%; inactive = weaker than that.
% is set by controls: 0 for no effect and ±100 for the full control effect.

Assay: qHTS for Inhibitors of Inflammasome Signaling: IL-1-beta AlphaLISA Primary Screen
Settings: THP-1 LPS/ATP IL-1B secretion, 16 h; at 57.5 µM, stronger effect = lower value
In short: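 Secreted IL-1B measured by AlphaLISA bead assay after 16 h compound exposure of THP-1 cells; compounds (final up to 57.5 uM) added 1 h before LPS (250 ng/mL) and ATP (1.25 mM) stimulation; lower signal means less secretion.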
For `O[C@H]1CN(Cc2cccs2)[C@@H](c2ccc(Cl)cc2)C[C@@H]1n1cc(C2CC2)nn1`, the activity change was 30.3%. For `CCn1c(/C=C/c2ccc([N+](=O)[O-])o2)nc2ccccc2c1=O`, the activity change was -95.2% (active). For `NC(CSC(c1ccccc1)(c1ccccc1)c1ccc(-c2ccccc2)cc1)C(=O)O` (stereo unspecified), the activity change was 1.83%. In the case of `O=S1(=O)C=C(SCCN2CCCC2)c2ccccc21`, the activity change is reported as -84.4% (active). In the case of `O=C(O)Cc1ccc(NC(=O)Nc2cccc3ccccc23)cc1`, the activity change is reported as 11.3%. For `N=c1n(CCc2ccccc2)c2ccccc2n1Cc1ccccc1F`, the activity change was -81.4% (active). Work on `CC(C)C(=O)Nc1ccc(C(=O)NNC(=O)c2cccs2)cc1` yielded an activity change of 7.36%. `CCCCn1c(N)c(N(CCOC)C(=O)c2cccc(OCc3ccccc3)c2)c(=O)[nH]c1=O` showed an activity change of -4.76%. Work on `O=C(C1CCN(CC2CCCCC2)CC1)N1CCCC1` yielded an activity change of -2.85%. `CCCC(=O)N1CCC1(C)C(=O)NCc1ccc(C(C)C)cc1` (stereo unspecified) gave an activity change of -18%. For `CCN(C(=O)COC(=O)c1cc(NS(=O)(=O)c2ccc(Cl)c([N+](=O)[O-])c2)ccc1O)C1CCCCC1`, the activity change was -98.5% (active). With `CSC1=NCCN1C(=O)c1ccc(S(=O)(=O)N2CCOCC2)cc1` the activity change was 2.64%. For `O=C1CCC/C(=N\NC(=O)NC2CCCCC2)C1`, the activity change was -10.6%. `Cc1cc(Br)ccc1NC(=O)CCCOc1cc(=O)n(C)c2ccccc12` showed an activity change of -13.4%. With `O=C1N(c2ccc(Cl)cc2)C(c2ccc(Cl)cc2)N2CCCN12` (stereo unspecified) the activity change was -5.15%. For `CC(=O)Nc1ccc(SCC(=O)NC(=O)c2ccc(Cl)cc2)cc1`, the activity change was -2.04%. In the case of `COc1cc(C#Cc2ccc3cc(CCCO)oc(=O)c3c2)cc(OC)c1`, the activity change is reported as 0%. Work on `COc1ccc(CC(=O)NCc2nnc(SCC(=O)Nc3ncc(C)s3)n2C)cc1` yielded an activity change of 15.7%. In the case of `Cc1ccc(NC(=O)CN2CCc3ccccc3C2)cc1`, the activity change is reported as 7.54%. In the case of `CC(C)(C)OC(=O)NC(Cc1ccccc1)C(=O)NC(CSC1CCCCO1)C(=O)NN` (stereo unspecified), the activity change is reported as -12%. With `COc1cc2[nH]c(O)c(C=O)c2cc1OC` the activity change was -8.17%. `CCOC(=O)c1c(NC(=O)COC(=O)c2ccc(S(=O)(=O)C(F)F)cc2)sc(C(=O)N(C)C)c1C` gave an activity change of -22%. Molecule `O=C(CCN1CCCCC1)Nc1ccc(F)c(F)c1` has an activity change of -0.386%. In the case of `CN1OC[C@@H]2CN(C(=O)C(C)(C)C)[C@H](c3ccc(-n4ccnc4)cc3)C[C@@H]21`, the activity change is reported as -20.8%. For `CC(=O)NS(=O)(=O)c1ccc(N/C(N)=N/c2nc(C)cc(C)n2)cc1`, the activity change was 34.9%. With `Cc1ccc(NC(=O)c2cc([N+](=O)[O-])ccc2Cl)c(O)c1` the activity change was -76% (active). In the case of `COc1ccc(S(=O)(=O)N2CCN(C(C)C(=O)Nc3ccc(C(C)C)cc3)CC2)cc1` (stereo unspecified), the activity change is reported as -16.4%. In the case of `O=C(c1cc(COc2ccc(F)c(F)c2)on1)N1CCOCC1`, the activity change is reported as -28.7%. In the case of `COc1ccc(CCCNC(=O)C2Cc3c(-c4cccc(C(N)=O)c4)ccnc3O2)cc1` (stereo unspecified), the activity change is reported as 34.7%. For `O=C(c1c(Cl)cccc1Cl)N1CCN(c2cccc3[nH]ccc23)CC1`, the activity change was -73.5% (active). For `C[C@@H]1CCCCO[C@H](CN(C)Cc2ccccc2)[C@@H](C)CN([C@H](C)CO)C(=O)c2cc(NS(=O)(=O)c3ccc(Cl)cc3)ccc2O1`, the activity change was -50.8% (active). With `CCOC(=O)C1=C(CCc2ccccc2)NC(=O)NC1c1ccc2ccccc2c1` (stereo unspecified) the activity change was -52.7% (active). With `COc1cc2c(cc1OC)C(Cc1cc(OC)c(OC)cc1[N+](=O)[O-])=NCC2` the activity change was -58.9% (active). Work on `CC1CCN(c2nc3c(c(=O)[nH]c(=O)n3C)n2CCCc2ccccc2)CC1` yielded an activity change of 14.1%. For `CCOC(=O)[C@@H]1[C@H]2COc3ccc(Br)cc3[C@H]2N2C(=O)N(c3ccc(Cl)cc3)C(=O)[C@@]12C`, the activity change was 8.14%. With `OC[C@@H]1CN(Cc2ccc(Cl)cc2)C[C@H](n2cnc3c(NCc4ccncc4)ncnc32)O1` the activity change was -7%. `OC[C@@H]1CN(Cc2cccs2)C[C@H](n2cnc3c(Nc4ccccc4)ncnc32)O1` gave an activity change of 8.21%. In the case of `O=C1CCC(C(=O)OCC(=O)Nc2ccc(OC(F)F)cc2)=NN1`, the activity change is reported as -2.22%. For `Cc1cc(OCC(=O)Nc2nccs2)c2c(C)c(C)c(=O)oc2c1`, the activity change was 6.37%. `Cc1cccc(C(=O)N2CCc3c([nH]c4ccccc34)C2CC(C)C)n1` (stereo unspecified) gave an activity change of 7.12%. Molecule `COC(=O)CN1C(C)=Nc2ccc(Br)cc2C1c1ccccc1` (stereo unspecified) has an activity change of -27.1%. Molecule `Cc1ccccc1S(=O)(=O)N1[C@@H](c2cccc(Cl)c2)C(C(=O)OC(C)(C)C)=CC[C@H]1c1ccc(Cl)cc1` has an activity change of -7.69%. Work on `COc1ccc(-c2ccc3c(c2)[C@@H]2C[C@H](N(C)S(=O)(=O)c4ccccc4)[C@H]([C@H](C)O)C(=O)N2CC3)cc1` yielded an activity change of -14.6%. `O=C(Nc1ccc(Cl)cc1)Nc1ccc(C(=O)N2CCOCC2)cc1` showed an activity change of -29.9%. Work on `COc1ccc(C(C(=O)NCc2ccccc2)N(Cc2cccs2)C(=O)c2cnccn2)cc1` (stereo unspecified) yielded an activity change of 3.36%. Work on `Cc1c(C(=O)NCC2CC2)sc(=O)n1Cc1cccc(F)c1` yielded an activity change of -16.4%. Work on `O=C(CN1CCCCCC1)NCCN1C(=O)S/C(=C\c2ccccc2Cl)C1=O` yielded an activity change of -15.4%. With `C[C@@H]1CN([C@@H](C)CO)C(=O)c2cc(Br)cnc2O[C@@H]1CN(C)C(=O)C1CCCCC1` the activity change was -1.93%. With `CCOC(=O)Cc1csc(NC(=O)Nc2ccccc2)n1` the activity change was -69.2% (active). `COCc1cccc(-c2csc(C(O)c3ccc(F)cc3)n2)c1` (stereo unspecified) gave an activity change of -9.62%. In the case of `CC(=O)c1c(C)[nH]c(C(=O)COC(=O)CCOc2ccc(C)cc2)c1C`, the activity change is reported as -89.1% (active). For `CC(C)(CNCC(O)c1ccccc1)N1CCOCC1` (stereo unspecified), the activity change was -7.93%. With `O=C(NCC1CCCCC1)c1cc(S(=O)(=O)N2CCCCC2)ccc1N1CCOCC1` the activity change was -0.256%. `Cc1ccc(NC(=S)NC(NC(=O)Cc2cccc3ccccc23)C(Cl)(Cl)Cl)cc1` (stereo unspecified) showed an activity change of 1.31%. Molecule `O=c1oc(/C=C/c2ccccc2)nc2ccccc12` has an activity change of -0.257%. For `CC1=NNC(=O)C1CCC(=O)N/N=C(\C)c1ccc(Cl)cc1` (stereo unspecified), the activity change was 6.73%. For `COc1ccc(-c2cc(C(=O)N(C)Cc3ccc(OC)c(OC)c3OC)c3ccccc3n2)cc1OC`, the activity change was -13.9%. With `CCN1CCN(c2sc(S(C)(=O)=O)nc2S(=O)(=O)c2ccc(Cl)cc2)CC1` the activity change was -97.8% (active). `CC(=O)Nc1ccc(S(=O)(=O)NC(C)C(=O)OCC(=O)NC2CCCC2)cc1` (stereo unspecified) gave an activity change of 0%. `NC(=O)c1ccc(N2CCCC2)nc1` gave an activity change of 5.48%. With `Cc1ccnc(NC(=O)c2ccoc2C)c1` the activity change was -8.69%. In the case of `CCOC(=O)C(C)n1cnc2scc(-c3ccc(C)c(C)c3)c2c1=O` (stereo unspecified), the activity change is reported as -7.25%. With `NC1=NC(c2ccc([N+](=O)[O-])cc2)N(c2ccc(F)cc2)C(N)=N1` (stereo unspecified) the activity change was -52.3% (active). Work on `CC1CC(C)CN(CC(=O)N2c3ccccc3CCc3ccccc32)C1` (stereo unspecified) yielded an activity change of -6.12%. `NC(=O)c1ccc(NC(=O)COC(=O)c2c3c(nc4ccccc24)/C(=C\c2ccc4c(c2)OCO4)CCC3)cc1` showed an activity change of -3.47%. With `COc1cccc(-c2cc3nc(NCCOc4ccccc4Cl)n(C)c(=O)c3s2)c1` the activity change was 33.6%. Molecule `O=C(CSc1cccc[n+]1[O-])c1ccc(-c2ccccc2)cc1` has an activity change of 31.4%. In the case of `CCC(C)NC(=O)c1ccc(N2CCC3(CC2)OCCO3)c([N+](=O)[O-])c1` (stereo unspecified), the activity change is reported as 0.859%. Work on `O=C1NC(Cc2ccccc2)c2nc3ccc(Br)cc3c(=O)n2-c2cc3ccccc3cc21` (stereo unspecified) yielded an activity change of -12%. In the case of `COCCSc1nnc(NC(=O)CCS(=O)(=O)Cc2ccccc2)s1`, the activity change is reported as 1.75%. Work on `O=C(COC(=O)c1cncc(Br)c1)Nc1ccc(S(=O)(=O)N2CCOCC2)cc1` yielded an activity change of -5.39%. `COc1ccc(CN2C(=O)C(CC(=O)NCc3cccc4ccccc34)CC(C(=O)N3CCOCC3)=C2C)cc1` (stereo unspecified) gave an activity change of -5.05%. `COc1cccc(OCc2nnc3n2N=C(c2ccccc2)C(CC(=O)O)S3)c1` (stereo unspecified) showed an activity change of 29.1%. For `CCc1ccc2nc(N(CCCN(C)C)C(=O)c3ccc4c(c3)OCCO4)sc2c1`, the activity change was -61.9% (active). For `O=C(Nc1ccc(-c2csc(Nc3cccc(C(F)(F)F)c3)n2)cc1)c1cccc(C(F)(F)F)c1`, the activity change was 11.4%. `CC(C)(C)c1ccc(Cn2nnc3c(=O)[nH]c(C4CCCN(C(=O)c5ccco5)C4)nc32)cc1` (stereo unspecified) showed an activity change of -12.5%. With `O=C(Nc1cccnc1)c1cc(Cl)ccc1Cl` the activity change was -60.5% (active). In the case of `CC(=O)Nc1cccc(-c2cc3nc(NCc4cccnc4)n(C)c(=O)c3s2)c1`, the activity change is reported as -0.936%. In the case of `OC[C@H]1O[C@@H](c2nc(-c3nc(-c4ccc(F)cc4)no3)cs2)[C@H](O)[C@@H](O)[C@H]1O`, the activity change is reported as 2.39%. With `Cc1[nH]c2ccccc2c1C(=O)C(=O)NCc1nnnn1-c1cccc(F)c1` the activity change was 10.9%. With `Cc1cc(C)c2c(n1)nn1c(-n3ccnc3)cc(C)nc21` the activity change was -75.6% (active). Molecule `COc1ccc(Br)cc1CN(C)C(=O)C1CC(=O)N(C2CCCC2)C1` (stereo unspecified) has an activity change of -16.8%. `O=C(Nc1cccc2ccccc12)c1[nH]c(-c2ccccc2)c2c1C(=O)N(C1CC1)C2=O` showed an activity change of -16.9%. With `Fc1cnc(N2CCOCC2)nc1NCc1ccccc1` the activity change was 38.4%. With `Oc1ccc2ccccc2c1N=Nc1nccs1` the activity change was -98.3% (active). In the case of `CCCCn1nnnc1NCc1cc(OC)c(OC)c(OC)c1`, the activity change is reported as 25.2%. For `CC(C)c1cc(C(=O)O)n[nH]1`, the activity change was -10.8%. In the case of `Cc1cc(=O)n2[nH]c(-c3cccc(Cl)c3)cc2n1`, the activity change is reported as 9.73%. For `CCOC(=O)c1c(-c2ccccc2)oc2cc(Br)c(O)c(C=O)c12`, the activity change was -98% (active). With `COc1cc(-c2nnc(NC(=O)CS(=O)(=O)c3ccc(Cl)cc3)o2)cc(OC)c1OC` the activity change was -11%. In the case of `COC1(C2=NCCN2)COc2ccccc2O1` (stereo unspecified), the activity change is reported as 6.63%.
